The values below come from PubChem BioAssay (Tox21).

“And” between values parts separate entries of the source, which are not always exact repeats. Identical values can stand only once. Some compounds were tested as several samples or in several runs, with calls that do not always agree. The source made the active and inactive calls. The call rests on the fitted dose curve.
On the % scale 0 is the no-effect control and ±100 the full control effect.

A short description of one experiment: qHTS assay to identify small molecule agonists of the estrogen related receptor (ERR) signaling pathway from Tox21 library (AID 1224849). Further: nearly all actives have a fitted effect of over 15% in size. To be noted: ERR reporter cell line, ONE-Glo luciferase, 18 h; at 42.5 µM (top of the series). The text has this: National Center for Advancing Translational Sciences [NCATS]
NIH Chemical Genomics Center [NCGC]
U.S. Environmental Protection Agency [EPA]
National Institutes of Environmental Health Sciences [NIEHS]
National Toxicology Program [NTP]
Estrogen related receptors (ERRs), the first orphan nuclear receptors discovered, play an important role in the control of cellular energy metabolism. ERRs are required for high-energy production in response to the environmental challenges. ERR-alpha was also identified as an adverse marker for breast cancer progression; ERR-alpha-positive tumors have a poor prognosis. To screen and to identify environmental compounds that perturb the ERR signaling pathways could provide valuable information for potential therapeutic or preventive measures in the treatment of metabolic disease. For identifying ERR agonists, ERR cell line (provided by NTP) has been used to screen Tox21 10K library.
The ERR cells were dispensed at 2,000 cells/5 ul/well in 1536-well white plates using a Multidrop dispenser. After the assay plates were incubated at a 37 C/5% CO2 incubator for 6 hours, 23 nL of compounds dissolved in DMSO, positive and negative controls or DMSO only was transferred to the assay plate by a pin tool. The plates were incubated at 37 C for 18 hours. 4 ul/well of One-Glo reagent was added into the assay plates using a Flying Reagent Dispenser. After 30-minute incubation at room temperature, the luminescence intensity in the plates was measured using a ViewLux plate reader.
Consider `Cc1cc(O)c2c(c1)C(=O)c1cc(O)cc(O)c1C2=O`, for which the activity change, positive = activation was -4% (inactive).
Still for that read-out and setting: as for `OC[C@@H](O)[C@H](O)[C@H](O)[C@@H](O)CO`, the figure is 4.66% (inactive) and 4.1% (inactive); as for `C[C@@H](O)[C@H]1C(=O)N2C(C(=O)O)=C(S[C@@H]3CN[C@H](C(=O)N(C)C)C3)[C@H](C)[C@H]12`, 6.5% (inactive) and 3.13% (inactive).
Still for that read-out and setting: as for `O=S(=O)(O)CCS`, the figure is -0.0445% (inactive); as for `O=C1O[C@H](CO)[C@@H](O)[C@H](O)[C@H]1O`, 3.62% (inactive); as for `CC1(C)O[C@@H]2C[C@H]3[C@@H]4C[C@H](F)C5=CC(=O)CC[C@]5(C)[C@H]4[C@@H](O)C[C@]3(C)[C@]2(C(=O)CO)O1`, -3.03% (inactive).
With `Cn1c([N+](=O)[O-])cnc1COC(N)=O`, the activity change, positive = activation was 3.23% (inactive).
Still for that read-out and setting: in the case of `O=C(c1cc(O)c(O)c(O)c1)c1ccc(O)c(O)c1O` it was -6.33% (inactive).
Still for that read-out and setting: as for `Nc1cc(-c2ccncc2)c[nH]c1=O`, the figure is -5.23% (inactive); as for `CS(=O)(=O)Nc1ccc([N+](=O)[O-])cc1Oc1ccccc1`, -19.6% (inactive); as for `CCOC(=O)[C@H](CCc1ccccc1)N[C@@H](C)C(=O)N1Cc2ccccc2C[C@H]1C(=O)O`, -3.47% (inactive).

Staying with this experiment, now noted: ERR reporter cell line, ONE-Glo luciferase, 18 h; at 92.4 µM (top of the series).
Consider `Cc1cc(O)c2c(c1)C(=O)c1cc(O)cc(O)c1C2=O`, for which the activity change, positive = activation was -40.4% (inactive).
The same measure, in the same setting: in the case of `CCOC(=O)/C=C\C(=O)OCC` it was 1.73% (inactive) and 0.529% (active); in that of `Clc1cc(Cl)c(Cl)cc1Cl`, 6.69% (inactive) and 12.5% (inactive); in that of `CCCCC(CC)COC(=O)CCCCCCCC(=O)OCC(CC)CCCC` (stereo not given), -81.2% (inactive) and -2.38% (inactive).
Same read-out and setting: in the case of `COCC(C)O` (stereo not given) it was -0.602% (inactive) and 6.16% (inactive).
The same measure, in the same setting: as for `CC(=O)CCc1ccccc1`, the figure is 1.01% (inactive) and -0.812% (inactive); as for `O=c1c(-c2ccc(O)cc2)coc2cc(O)ccc12`, 150% (active) and 64.9% (active); as for `C=C(C)C(=O)OCCCCCCCCCCCC`, 5.32% (inactive) and 1.41% (inactive).
As for `O=S(=O)(O)CCS`, the activity change, positive = activation was -7.56% (inactive).
The same measure, in the same setting: in the case of `O=[N+]([O-])C(CO)(CO)CO` it was 10.1% (inactive) and 10.2% (inactive); in that of `O=C(O)c1cc(-c2ccccc2)nc2ccccc12`, 1.96% (active).
Take `O=C1O[C@H](CO)[C@@H](O)[C@H](O)[C@H]1O`: the activity change, positive = activation is -0.676% (inactive).
The same measure, in the same setting: in the case of `CCCCNC(N)=O` it was 7.41% (inactive) and 4.54% (inactive).
Same read-out and setting: in the case of `CC1(C)O[C@@H]2C[C@H]3[C@@H]4C[C@H](F)C5=CC(=O)CC[C@]5(C)[C@H]4[C@@H](O)C[C@]3(C)[C@]2(C(=O)CO)O1` it was -6.71% (inactive); in that of `Cn1c([N+](=O)[O-])cnc1COC(N)=O`, 6.73% (inactive).
Still for that read-out and setting: in the case of `CC(C)(CO)COC(=O)C(C)(C)CO` it was 2.22% (inactive) and 0.644% (inactive).
As to `O=C(c1cc(O)c(O)c(O)c1)c1ccc(O)c(O)c1O`, the activity change, positive = activation was -10.5% (inactive) and -15.9% (inactive).
For `Nc1cc(-c2ccncc2)c[nH]c1=O`, the activity change, positive = activation was -0.579% (inactive).
For the compound `CS(=O)(=O)Nc1ccc([N+](=O)[O-])cc1Oc1ccccc1`, the activity change, positive = activation was -48.5% (inactive).
Same read-out and setting: as for `O=S(=O)(Oc1ccc(Cl)cc1Cl)c1ccccc1`, the figure is -20% (inactive) and 8.74% (inactive); as for `CCOC(=O)[C@H](CCc1ccccc1)N[C@@H](C)C(=O)N1Cc2ccccc2C[C@H]1C(=O)O`, -6.49% (inactive).
Regarding `Cc1cc(=O)[nH]c(C(C)C)n1`, the activity change, positive = activation is 2.86% (inactive) and -3.8% (inactive).
Still for that read-out and setting: in the case of `OC1CCCC1` it was 4.85% (inactive) and 0.946% (inactive).
Still for that read-out and setting: in the case of `O=C1CCCCC1` it was -2.85% (inactive) and -5.66% (inactive); in that of `CCCCCCOC(C)=O`, 8.85% (inactive) and -7.41% (inactive); in that of `CC1=C(/C=C/C(C)=C/C=C/C(C)=C/CO)C(C)(C)CCC1`, -2.72% (inactive) and -18.5% (inactive).
The same measure, in the same setting: as for `O=[N+]([O-])c1cccc(Cl)c1`, the figure is 8.37% (inactive) and -4.75% (inactive); as for `CCCCCCCCCC(=O)O`, -1.8% (inactive) and -5.57% (inactive); as for `ClC1=C(Cl)C(Cl)(Cl)C(Cl)=C1Cl`, 5.38% (inactive) and 4.2% (inactive).
